Data as given in the supplement of paper PMC6555819.

test system: RARg:RXRa (NR concentration 270 nM, RXRa partner concentration 90 nM); test: PBM binding z-score (relative to random genomic background probes); higher = stronger binding; sequences stand for … in GC…GCGATTGACAGCGTAGAATGAAGG
Summary of the method: (§1)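 Binding buffer was PBS pH 7.4 with 2% milk, 0.02% Triton X-100, 1 mM DTT, 0.2 mg/mL BSA and 0.4 mg/ml salmon testes DNA. In it, ligand-free nuclear receptor dimers were incubated 1 h on custom Agilent 4×180K protein-binding microarrays carrying double-stranded probes. Antibodies against each partner (one per run) detected binding, and z-scores were calculated against random background probes after regression normalization of scanned fluorescence.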

| Sequence | PBM binding z-score |
| --- | --- |
| CGAACTGGGTCAAAGGACAGTGAAAGGCGACGTA | 3.7 |
| TCGAGTTGGTTACGGGGGCATTCAGGGATGAAGA | 2.49 |
| CGAACTAGGTCACAGGACAGTGAAAGGCGACGTA | 4.25 |
| CCGAGTGGGTTACGAGGGGGCATTCAGTGCGAAT | 2.95 |
| CAAACTAGGTCACCGGAAAGTCAAAGTCCGCATG | 5.17 |
| CTGAGTAGGTTACGAGGGGGCATTCAGTGCGAAT | 3.13 |
| CATACCGGGTCAGCTAGGCCAGAGTAGGGACGGC | 3.47 |
| AGATGTAGGTTAGGGTCATTCAGAAAGTAGGGAA | 3.98 |
| TCGAGTAGGTTACGGGTGCATTCAGGGATGAAGA | 0.869 |

test system: RARg homodimer (NR concentration 270 nM); test: as above
Summary of the method: as §1

| Sequence | PBM binding z-score |
| --- | --- |
| TGGAGTAGGTTACGGGGGCATTCAGGGATGAAGA | 3.39 |
| CGTCCAAGGTCAGAGAGGTCAGTGTATGCCGAGT | 6.77 |
| CCTACTGGGCCACGAAAGGTGATTGATTCAGTGA | 0.505 |
| ATATGTAGGTTAGGGTCATTAAGAAAGTAGGGAA | 2.76 |
| ATATGTAGGTAAGGGTCATTCAGAAAGTAGGGAA | 3.2 |
| ATATGTAGGTTAGGGTAATTCAGAAAGTAGGGAA | 0.966 |
| AGTCCAAGTTCACTAGGTAACGTAAGATTCAGCT | 2.98 |
| TCTCGGAGGACACGAAAAGTCAGAGCTCGACATC | 1.37 |
| ATATGTAGGTTAGGGTTATTCAGAAAGTAGGGAA | 1.05 |
| CGAACTAGGTCACCAAGACAGTGAAGAGGTTGGA | 4.97 |
| CTATGTAAGTTAAGGGGGTCATTCAGTTTGAAAG | 3.19 |
| CAAACTAGGTCAAGGGGTCAAAGTCCGCTTCCCG | 7.19 |
| CGCACTAGGTCACCAGGACAGTGAAGAGGTTGGA | 5.06 |
| CGACCTAGGTCACCAGGACAGTGAAGAGGTTGGA | 5.83 |
| CAAACTAGGTCACGAAAGGTCAACGTCGAATGAC | 8.96 |
| TATACAGGATCAAAGGCCAGAGTACGAATGTCGA | 1.02 |
| ATATGTAGGTTCCATCCGGGTCATTCAGGCTATG | 1.19 |
| CGAACTAGGTCACTAGGACAGTGAAGAGGTTGGA | 4.16 |
| CAAACTAGGTCACCGGGAGGTCAAAGTCCGCATG | 7.68 |
| GCTGCTAGGTCAGGTTGGTCAACTAACGGGTACG | 3.89 |

| Sequence | PBM binding z-score |
| --- | --- |
| CCGAGTAGGTTACGACGGGGCATTCAGTGCGAAT | 0.746 |
| CCGAGTAGGTTACGAGGGGGCATTCGGTGCGAAT | 2.32 |
| CGAACAAGGTCAAAGGACAGTGAAAGGCGACGTA | 5.92 |
| ATATGTAGGTTAAGGTCATTCAGAAAGTAGGGAA | 4.96 |
| CTATGTAGGTTAAGGGGGTCACTCAGTTTGAAAG | 3.79 |
| CAAGCTAGGTCAAGAGGTCAAAGTCCGCTTCCCG | 7.66 |
| CGAACTAGGTCAAAGGACAGTAAAAGGCGACGTA | 4.79 |
| TCGAGTAGGTTCCGGGGGCATTCAGGGATGAAGA | 1.13 |
| TGAATGAGGTTTAAGATCAGGGAACGTGGCGTCG | 0.0198 |
| TCGAGTAGGTTACGGGGGCATTCAAGGATGAAGA | 2.33 |
| CGAACTGGGTCAAAGGACAGTGAAAGGCGACGTA | 3.67 |
| TCGAGTTGGTTACGGGGGCATTCAGGGATGAAGA | 1.71 |
| CGAACTAGGTCACAGGACAGTGAAAGGCGACGTA | 4.96 |
| CCGAGTGGGTTACGAGGGGGCATTCAGTGCGAAT | 2.18 |
| CAAACTAGGTCACCGGAAAGTCAAAGTCCGCATG | 5.86 |
| CTGAGTAGGTTACGAGGGGGCATTCAGTGCGAAT | 2.47 |
| CATACCGGGTCAGCTAGGCCAGAGTAGGGACGGC | 3.83 |
| AGATGTAGGTTAGGGTCATTCAGAAAGTAGGGAA | 3 |
| TCGAGTAGGTTACGGGTGCATTCAGGGATGAAGA | 0.463 |
